# FMDV antiviral – blocks foot and mouth disease virus; 1.2% of 410,000 active; Potency, µM (titrated, usually from 57.9 µM), for the others: top-dose activity change, negative = inhibition, hits mostly inhibitors; FMDV antiviral cell-based qHTS; calls by dose curve; tested in HEK293T cells; also: read-out not given here; potency is read from the fitted curve at half-maximal effect; nearly all actives have a fitted effect of over 45% in size
# LASV entry inh – inhibitors of Lassa virus binding or cell entry. 1.2% of 300,000 active. Lassa virus pseudotype entry inhibition, cell reporter. Potency, µM (doses to about 37.9 µM), for inactives: top-dose activity change, negative = inhibition, actives largely listed as inhibitors. AID 540256; calls by dose curve; tested in HEK293 cells; also: potency is read from the fitted curve at half-maximal effect; nearly all actives have a fitted effect of over 50% in size
# HCV inhibitor – blocks hepatitis C virus; Huh7.5.1 HCVcc-Cre infection, luciferase reporter, 44 h; Potency, µM (series often up to 41.8 µM), without a hit: top-dose activity change, negative = inhibition, usual class: inhibitors; 3.4% of 340,000 active; AID 651820; active = well fitted inhibition curve with a large enough effect; inconclusive = small, poorly fitted or top-dose-only effect, or another doubt; inactive = no such curve, though single readings can be large or run the other way; also: potency is read from the fitted curve at half-maximal effect
#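 1,000 cells/well; 4 h culture; + compound; + HCVcc-Cre (~0.5 moi); 44 h; luciferase substrate, RT 15 min; read 15 sec.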
# MARV entry inh – inhibitors of Marburg virus binding or cell entry; 1.8% of 300,000 active; Marburg virus pseudotyped entry inhibition, cell reporter; Potency, µM (highest dose often 37.8 µM), inactives show at the highest dose activity change, negative = inhibition, hits mostly inhibitors; calls by dose curve; tested in HEK293 cells; also: potency is read from the fitted curve at half-maximal effect
# HCMV antiviral – inhibitors of human cytomegalovirus. HFF cells, HCMV-luciferase reporter, 72 h; stronger effect = lower value. activity change, negative = inhibition, % at 57.5 µM. 4.5% of 410,000 active. AID 1259415; in the data active = activity change below about -60%; inconclusive = no clear call, values can overlap the other calls; inactive = above about -39%
#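 Screen run at 2 compound doses on HFFs infected with reporter HCMV, MOI 1 PFU/cell. Luciferase activity from cell lysates at 72 h post infection gave inhibition relative to buffer-only and Salinomycin wells.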
# * = called active by the depositor; ? = inconclusive; . = not tested or not shown; ! = a repeat was not active; [ ] = another dose, or the depositor's remark. In the library only some 7.9% were active in any assay of this set; here they are far more common. % is scaled to controls: 0 for no effect and ±100 for the full control effect.
SMILES,FMDV antiviral,LASV entry inh,HCV inhibitor,MARV entry inh,HCMV antiviral
O=C(CN1C(=O)COc2ccc(S(=O)(=O)Nc3ccccc3)cc21)NCc1ccccc1Cl,9%,1%[46.1 µM],.,.,-106*
CCCCN(CC)CCNC(=O)Cn1cc2c(n1)-c1c(oc(C(=O)N3CCCC3)c1C)CC2,-8%,11%[46.1 µM],4%,.,-61*!
COc1cccc(-c2ccc(SCC(=O)NC3CCCCC3)nn2)c1,-13%,?,-9%,-1%,40
CC1(c2ccccc2)NC(=O)N(CC(=O)Nc2ccc(C(N)=O)cc2)C1=O (stereo unspecified),-20%,9%[46.1 µM],11%,29%[46.1 µM],-62*
Cc1cccc(N2CCN(C(=O)c3nn(C)c4c3CSc3ccccc3-4)CC2C)c1 (stereo unspecified),-6%,0%[46.1 µM],.,17%[46.1 µM],-62*
COc1ccc(NC(=O)CN(c2ccccc2OC)S(=O)(=O)c2cccs2)cc1Cl,-17%,-28%,?,?,-7
Cc1cc(C)cc(NC(=O)CSc2ccc(-c3ccccn3)nn2)c1,-16%,?,13µM*,15%,-1
CCN(CC)S(=O)(=O)c1ccc(-c2nnc(SCC(=O)N3c4ccccc4CC3C)o2)cc1 (stereo unspecified),0%,?,-22%,-14%,-13
O=C(CC1(O)C(=O)N(C/C=C/c2ccccc2)c2ccccc21)c1ccccn1 (stereo unspecified),-16%,?,-10%,-15%,-71*
COc1ccccc1NC(=O)c1ccc(NS(=O)(=O)c2ccc(F)c(F)c2F)cc1,?,11%,4%,34%,56
CC1(C(=O)Nc2ccc(Cl)c(C(F)(F)F)c2)Cc2c(-c3cccc(C(N)=O)c3)ccnc2O1 (stereo unspecified),?,.,.,.,-31
CCOC(=O)C1=CNS(=O)(=O)NC1c1cccc(O)c1 (stereo unspecified),0%,.,-7%[8.37 µM],.,-9
O=C(/C=C\c1cccs1)c1c(O)ccc2ccc(=O)oc12,-24%,?,-7%,-9%,-62*
C/C(=N\Nc1nc(N2CCCCC2)nc(N2CCOCC2)n1)c1ccccc1O,?,7.1µM*,?,1.8µM*,?
Cn1c(SCC(=O)N2CCN(c3ccccc3)CC2)nnc1-c1ccccc1,?,-1%,?,-28%,-31
CSc1ccc(CN(C)C(=O)CNC(=O)c2ccc3c(c2)OCO3)cc1,-13%,-7%,-4%,-1%,-22
O=C1NC2(CCCCCC2)C(=O)N1Cc1ccccc1F,3%,3%[46.1 µM],-3%,12%[46.1 µM],-3
CC12CNCC(C)(CN(C(c3ccccc3)c3ccccc3)C1)C2,?,20µM*,?,?,?
O=C(CSc1ccc(Cl)cc1)Nc1ncccn1,-9%,9%,31%,21%,12
O=C(/C=C/c1ccco1)Oc1cccc2cccnc12,11%,6%,?,?,-72*
O=C(NC1CCCCC1)c1n[nH]c2c1CCCCC2,14µM*,.,8%,.,-27
Cc1cccc(NC(=O)C(NS(=O)(=O)c2cccc3nsnc23)c2ccccc2)c1C (stereo unspecified),11%,-5%[46.1 µM],.,?,-2
Cc1ccc(C(=O)OCC(=O)c2c[nH]c3ccccc23)cc1S(=O)(=O)N1CCCCC1,-12%,?,32µM*,?,-37
O=C(/C=C\c1ccc(O)cc1)c1ccc(O)cc1O,.,.,.,10µM*,.
COc1cccc(C2CC(c3cccs3)=NN2C(=O)c2ccco2)c1O (stereo unspecified),-17%,-22%,14µM*,22%[46.1 µM],-38
SMILES,FMDV antiviral,LASV entry inh,HCV inhibitor,MARV entry inh,HCMV antiviral
COc1cccc(Cn2c(SCC(=O)N(C)c3ccccc3)nc3ccccc32)c1,?,?,.,.,-60*
CCc1ccc(NS(=O)(=O)c2ccc3c(c2)oc(=O)n3C)cc1,-12%,.,?,.,?
CC(=O)Nc1ccc2c(c1)CCc1ccccc1-2,32%,0%[46.1 µM],-21%,?,-9
Cc1ccc(C)c(CSc2nnc3[nH]c(=O)cc(C)n23)c1,-12%,27%[46.1 µM],.,.,-11
C[C@]12CCC(=O)C=C1CCC1C2C(O)C[C@]2(C)C1CC[C@]2(O)C(=O)CO (stereo partly specified),1%,.,.,.,.
O=C(NCc1ccncc1)c1ccc(-c2ccc(F)c(F)c2)c2ccoc12,?,.,.,.,-73*
N#Cc1c(NC(=O)CSc2nc(N)cc(=O)[nH]2)sc2c1CCCCCC2,.,-4%,?,?,?
Cc1oc(=O)c(NC(=O)c2ccccc2)cc1C(=O)c1ccccc1,-22%,?,-19%,2%,118
O=C(/C=C\Nc1ccccn1)c1ccc(Cl)cc1,.,?,-11%,6.5µM*,-33
Cc1oc(-c2ccccc2NC(=O)C2CCCO2)nc1CNC(=O)c1cc(F)c(F)cc1F (stereo unspecified),-6%,.,.,.,.
CCn1cc2nc(SCC(=O)Nc3ccc(OC)cc3OC)n(Cc3ccc(Cl)cc3)c(=O)c2n1,47%,?,.,?,-29
CN(Cc1ccc(Cl)cc1)C(=O)c1cc(S(=O)(=O)N2CCOCC2)ccc1N1CCCC1,-11%,-14%,-29%,12%,-20
COc1cc(NC(=O)CN2C(=O)CCc3cc(Br)ccc32)cc(OC)c1OC,-14%,19%[46.1 µM],.,.,7
COc1ccc(-c2cnc(N)nc2-c2ccc(OC)cc2)cc1,?,.,?,.,-4
Cc1ccc(S(=O)(=O)N2CCCC2)cc1C(=O)N1CCC(C)CC1,-3%,-16%,9%,0%,-1
COc1cc(CCC(=O)NCCc2ccc(F)cc2)cc(OC)c1OC,-11%,1%,6%,-4%,-28
O=C(Nc1ccccn1)C1CCN(S(=O)(=O)c2ccc(Cl)cc2)CC1,-6%,7%,?,22%[46.1 µM],3
Cc1csc(NC(=O)C2CCN(S(=O)(=O)c3ccccc3F)CC2)n1,-29%,-25%,?,?,-60*
CC(C)CC(=O)Nc1ccc(S(=O)(=O)Nc2nccs2)cc1,38%,.,-3%,.,32
Cc1ccccc1NC(=O)C(Cl)=C(Cl)Cl,?,-22%[46.1 µM],?,?,-78*
NCC12CC3CC(C1)CC(CN)(C3)C2,-16%,-12%,-1%,18µM*,-5
COc1cc(/C=N/NC(=O)c2ccc(O)cc2)ccc1Oc1ccc([N+](=O)[O-])cn1,-20%,-14%,?,?,-62*
O=C(c1ccccc1)c1ccccc1N1C(=O)C=CC1=O,?,?,?,?,-93*
NC(=O)C1CCN(c2ccc(C(F)(F)F)cn2)CC1,23%,.,14%,1%[46.1 µM],20
Cc1ccc(C(=O)Nc2ccc3c(c2)OCCO3)cc1,?,2.8µM*,0%,?,?

# Compound activity: PubChem, National Center for Advancing Translational Sciences (NCATS)
